Source: PubChem BioAssay AID1159580 (chemical genetic matrix, 2015)
Among all 5,500 compounds or so, about 2,000 (36%) were called active. About 18% were inconclusive and are not listed. No stated cut-off is given here; in the data, active means normalized growth mostly below about 0.91 (no sharp cut-off); inconclusive means no clear call, values can overlap the other calls; inactive means mostly above about 0.92. Some of the results follow.

Experiment: chemical genetic growth profiling, strain panel (AID 1159580);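 further: tested at 20 µM; growth read once vehicle control cultures reached saturation at 30 °C; 1 = growth at the plate median or of vehicle wells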
Conditions: growth OD
[1] = S. cerevisiae deletion strains, locus YDR150W, strain NUM1, stronger effect = lower value
[2] = S. cerevisiae deletion strains, locus YGR078C, strain PAC10, stronger effect = lower value
[3] = S. cerevisiae deletion strains, locus YMR307W, strain GAS1, stronger effect = lower value
[4] = S. cerevisiae deletion strains, locus YNL153C, strain GIM3, stronger effect = lower value
[5] = S. cerevisiae deletion strains, locus YNL322C, strain KRE1, stronger effect = lower value
[6] = S. cerevisiae deletion strains, locus YPL241C, strain CIN2, stronger effect = lower value

Measured: normalized growth

CC#CCOC(=O)c1c(C)nc2sc3c(c2c1N)CCC(O)C3 (stereo not given)
inactive: S. cerevisiae deletion strains, locus YAL040C, strain CLN3, stronger effect = lower value 1.06 | S. cerevisiae deletion strains, locus YCL061C, strain MRC1 (second series), stronger effect = lower value 0.993 | [1] 0.987 | S. cerevisiae deletion strains, locus YDR363W, strain ESC2, stronger effect = lower value 1 | S. cerevisiae deletion strains, locus YER002W, strain NOP16, stronger effect = lower value 0.971 | [2] 0.982 | [3] 0.994 | [4] 1.18 | S. cerevisiae deletion strains, locus YNL175C, strain NOP13, stronger effect = lower value 0.955 | S. cerevisiae deletion strains, locus YNL197C, strain WHI3, stronger effect = lower value 0.967 | S. cerevisiae deletion strains, locus YNL224C, strain SQS1, stronger effect = lower value 0.971 | [5] 0.982 | S. cerevisiae deletion strains, locus YOR083W, strain WHI5 (second series), stronger effect = lower value 0.891 | [6] 0.99

CC1(C)CC2C1(O)CCC1(C)C=CC(O)C21CO (stereo not given)
inactive: S. cerevisiae deletion strains, locus YAL013W, strain DEP1, stronger effect = lower value 0.99 | S. cerevisiae deletion strains, locus YBR021W, strain FUR4, stronger effect = lower value 1.01 | S. cerevisiae deletion strains, locus YBR229C, strain ROT2, stronger effect = lower value 0.995 | S. cerevisiae deletion strains, locus YCL029C, strain bik1, stronger effect = lower value 0.975 | S. cerevisiae deletion strains, locus YDL035C, strain GPR1, stronger effect = lower value 0.983 | S. cerevisiae deletion strains, locus YDL074C, strain BRE1, stronger effect = lower value 1.03 | S. cerevisiae deletion strains, locus YDL101C, strain DUN1, stronger effect = lower value 0.998 | S. cerevisiae deletion strains, locus YDL134C, strain PPH21, stronger effect = lower value 0.998 | S. cerevisiae deletion strains, locus YDL185W, strain tfp1, stronger effect = lower value 0.976 | S. cerevisiae deletion strains, locus YDL192W, strain arf1, stronger effect = lower value 0.979 | S. cerevisiae deletion strains, locus YDR101C, strain arx1, stronger effect = lower value 1 | [1] 0.987 | S. cerevisiae deletion strains, locus YDR162C, strain NBP2, stronger effect = lower value 1.03 | S. cerevisiae deletion strains, locus YDR318W, strain mcm21, stronger effect = lower value 0.975 | S. cerevisiae deletion strains, locus YDR388W, stronger effect = lower value 0.993 | S. cerevisiae deletion strains, locus YDR502C, strain sam2, stronger effect = lower value 1.01 | S. cerevisiae deletion strains, locus YEL061C, strain CIN8, stronger effect = lower value 0.992 | S. cerevisiae deletion strains, locus YER110C, stronger effect = lower value 0.959 | S. cerevisiae deletion strains, locus YER155C, strain BEM2, stronger effect = lower value 0.995 | S. cerevisiae deletion strains, locus YER167W, strain BCK2, stronger effect = lower value 0.982 | S. cerevisiae deletion strains, locus YGL078C, strain dbp3, stronger effect = lower value 0.994 | S. cerevisiae deletion strains, locus YGL086W, strain mad1, stronger effect = lower value 0.969 | S. cerevisiae deletion strains, locus YGL248W, strain PDE1, stronger effect = lower value 0.993 | [2] 1.03 | S. cerevisiae deletion strains, locus YGR135W, strain pre9, stronger effect = lower value 1.02 | S. cerevisiae deletion strains, locus YGR229C, strain SMI1, stronger effect = lower value 1.03 | S. cerevisiae deletion strains, locus YGR252W, strain gcn5, stronger effect = lower value 0.995 | S. cerevisiae deletion strains, locus YHR030C, strain SLT2, stronger effect = lower value 0.982 | S. cerevisiae deletion strains, locus YHR079C, strain IRE1 (second series), stronger effect = lower value 0.988 | S. cerevisiae deletion strains, locus YHR094C, strain hxt1, stronger effect = lower value 0.98 | S. cerevisiae deletion strains, locus YHR129C, strain ARP1, stronger effect = lower value 0.997 | S. cerevisiae deletion strains, locus YHR200W, strain rpn10, stronger effect = lower value 0.984 | S. cerevisiae deletion strains, locus YIL066C, strain RNR3, stronger effect = lower value 0.992 | S. cerevisiae deletion strains, locus YIL073C, strain SPO22, stronger effect = lower value 0.873 | S. cerevisiae deletion strains, locus YIL125W, strain kgd1, stronger effect = lower value 0.976 | S. cerevisiae deletion strains, locus YIR030C, strain dcg1, stronger effect = lower value 0.99 | S. cerevisiae deletion strains, locus YJL095W, strain BCK1, stronger effect = lower value 1.04 | S. cerevisiae deletion strains, locus YJL134W, strain LCB3, stronger effect = lower value 0.992 | S. cerevisiae deletion strains, locus YJL168C, strain set2, stronger effect = lower value 0.989 | S. cerevisiae deletion strains, locus YJL187C, strain SWE1 (second series), stronger effect = lower value 1 | S. cerevisiae deletion strains, locus YJR043C, strain POL32, stronger effect = lower value 0.994 | S. cerevisiae deletion strains, locus YJR075W, strain HOC1, stronger effect = lower value 0.988 | S. cerevisiae deletion strains, locus YKL009W, strain mrt4, stronger effect = lower value 0.95 | S. cerevisiae deletion strains, locus YKL068W, stronger effect = lower value 0.98 | S. cerevisiae deletion strains, locus YKL085W, strain MDH1 (second series), stronger effect = lower value 0.976 | S. cerevisiae deletion strains, locus YKL085W, strain MDH1, stronger effect = lower value 0.976 | S. cerevisiae deletion strains, locus YKL190W, strain CNB1, stronger effect = lower value 0.999 | S. cerevisiae deletion strains, locus YKR001C, strain vps1, stronger effect = lower value 1 | S. cerevisiae deletion strains, locus YLR039C, strain RIC1, stronger effect = lower value 0.945 | S. cerevisiae deletion strains, locus YLR058C, strain SHM2, stronger effect = lower value 0.983 | S. cerevisiae deletion strains, locus YLR102C, strain apc9, stronger effect = lower value 0.987 | S. cerevisiae deletion strains, locus YLR262C, strain YPT6, stronger effect = lower value 0.936 | S. cerevisiae deletion strains, locus YLR268W, strain sec22, stronger effect = lower value 1.02 | S. cerevisiae deletion strains, locus YLR330W, strain CHS5, stronger effect = lower value 0.984 | S. cerevisiae deletion strains, locus YLR342W, strain FKS1 (second series), stronger effect = lower value 0.994 | S. cerevisiae deletion strains, locus YLR371W, strain rom2, stronger effect = lower value 0.969 | S. cerevisiae deletion strains, locus YLR418C, strain cdc73, stronger effect = lower value 1.06 | S. cerevisiae deletion strains, locus YML016C, strain PPZ1, stronger effect = lower value 0.994 | S. cerevisiae deletion strains, locus YML032C, strain rad52, stronger effect = lower value 1.09 | S. cerevisiae deletion strains, locus YML124C, strain tub3, stronger effect = lower value 0.988 | S. cerevisiae deletion strains, locus YMR078C, strain ctf18, stronger effect = lower value 0.985 | S. cerevisiae deletion strains, locus YMR223W, strain ubp8, stronger effect = lower value 0.977 | S. cerevisiae deletion strains, locus YMR263W, strain SAP30, stronger effect = lower value 1.01 | [3] 1.08 | S. cerevisiae deletion strains, locus YNL067W, strain RPL9B, stronger effect = lower value 1.03 | S. cerevisiae deletion strains, locus YNL128W, strain TEP1, stronger effect = lower value 0.996 | [4] 1.03 | S. cerevisiae deletion strains, locus YNL233W, strain BNI4, stronger effect = lower value 1.04 | S. cerevisiae deletion strains, locus YNL250W, strain rad50, stronger effect = lower value 0.973 | S. cerevisiae deletion strains, locus YNL271C, strain bni1, stronger effect = lower value 0.973 | S. cerevisiae deletion strains, locus YNL298W, strain CLA4, stronger effect = lower value 0.977 | S. cerevisiae deletion strains, locus YNL307C, strain MCK1, stronger effect = lower value 0.999 | [5] 0.981 | S. cerevisiae deletion strains, locus YNR052C, strain pop2, stronger effect = lower value 0.963 | S. cerevisiae deletion strains, locus YOL006C, strain TOP1, stronger effect = lower value 1.03 | S. cerevisiae deletion strains, locus YOL012C, strain htz1 1.26 | S. cerevisiae deletion strains, locus YOL147C, strain pex11, stronger effect = lower value 0.977 | S. cerevisiae deletion strains, locus YOR061W, strain CKA2, stronger effect = lower value 0.997 | S. cerevisiae deletion strains, locus YOR069W, strain VPS5, stronger effect = lower value 0.994 | S. cerevisiae deletion strains, locus YOR136W, strain idh2, stronger effect = lower value 0.984 | S. cerevisiae deletion strains, locus YOR144C, strain elg1, stronger effect = lower value 0.984 | S. cerevisiae deletion strains, locus YOR184W, strain ser1, stronger effect = lower value 0.965 | S. cerevisiae deletion strains, locus YOR316C, strain cot1, stronger effect = lower value 0.991 | S. cerevisiae deletion strains, locus YPL055C, strain LGE1, stronger effect = lower value 1.03 | [6] 0.991 | S. cerevisiae deletion strains, locus YPR119W, strain clb2, stronger effect = lower value 0.988 | S. cerevisiae deletion strains, locus YPR141C, strain kar3, stronger effect = lower value 0.982 | S. cerevisiae deletion strains, locus YPR163C, strain tif3, stronger effect = lower value 0.972 | S. cerevisiae deletion strains, locus YPR167C, strain met16, stronger effect = lower value 0.994 | S. cerevisiae deletion strains, strain wtn01, stronger effect = lower value 1.02 | S. cerevisiae strains, strain wild type, stronger effect = lower value 0.993
